VDR inhibitor – blocks the human vitamin D receptor | VDR-SRC2-3 peptide fluorescence polarization, 2 h | Potency, µM, most hits filed as inhibitors | actives 0.93% (n = 400,000)
Target sequence (P11473 whole entry, looked up): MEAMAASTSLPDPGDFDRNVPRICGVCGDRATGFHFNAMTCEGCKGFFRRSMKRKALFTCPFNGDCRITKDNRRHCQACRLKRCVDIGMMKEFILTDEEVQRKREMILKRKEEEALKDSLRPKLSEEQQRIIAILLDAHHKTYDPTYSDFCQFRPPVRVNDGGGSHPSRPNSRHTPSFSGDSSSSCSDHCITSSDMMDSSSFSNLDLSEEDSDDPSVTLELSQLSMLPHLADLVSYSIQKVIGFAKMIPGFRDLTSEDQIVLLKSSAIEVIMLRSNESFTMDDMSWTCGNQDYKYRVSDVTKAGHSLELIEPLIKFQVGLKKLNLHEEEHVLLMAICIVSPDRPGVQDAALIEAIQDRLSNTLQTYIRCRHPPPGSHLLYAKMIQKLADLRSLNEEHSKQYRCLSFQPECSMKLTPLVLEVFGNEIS
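Compounds are added to VDR with labelled SRC2-3 coactivator peptide and held 2 h at room temperature. Inhibition of the VDR–peptide interaction is then read as a change in fluorescence polarization.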
TDP1 inh – blocks human tyrosyl-DNA phosphodiesterase 1; Q9NUW8; AID 485290; recombinant TDP1, AlphaScreen DNA substrate cleavage; actives 0.28% (n = 350,000); Potency, µM (highest dose often 130 µM), most hits filed as inhibitors; note: nearly all actives have a fitted effect of over 40% in size
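Recombinant E. coli-expressed Tdp1 (1 nM) preincubated with compound 15 min at RT, then 5'-biotin/3'-phosphotyrosine-FITC DNA substrate (15 nM) added for 5 min. AlphaScreen beads (10 ug/ml) added, 10 min RT; tyrosine-FITC cleavage read as signal loss.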
TDP1 cell CPT – DT40-hTDP1 cell growth loss with CPT; Potency, µM (doses to about 46.2 µM), hits mostly inhibitors; actives 12% (n = 420,000); chicken DT40 Tdp1-/-;hTDP1 cells + 20 nM CPT, ATP luminescence, 48 h; note: nearly all actives have a fitted effect of over 55% in size
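Cell growth measured by CellTiter-Glo luminescence after a minimum 48 h, 37 C compound exposure with 20 nM CPT in Tdp1-knockout DT40 cells stably expressing hTDP1, seeded 400/well; qHTS titration format.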
PLK1 PBD inh – inhibitors of human PLK1 polo-box domain binding; Plk1 PBD binding of FITC phosphopeptide, fluorescence polarization; actives 2.8% (n = 360,000); Potency, µM, most hits filed as inhibitors; P53350; note: series mostly up to about 57 µM; nearly all actives have a fitted effect of over 65% in size
GCN5L2 inh – GCN5L2 (KAT2A) acetyltransferase inhibition; Potency, µM (highest dose often 58.9 µM), actives largely listed as inhibitors; actives 0.21% (n = 390,000); GCN5L2 HAT assay, ThioGlo1 CoA-SH fluorescence; Q92830
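ThioGlo1-coupled HAT assay: 20nM GCN5L2, 70uM acetyl-CoA, 75uM H3(1-25) peptide, pH 7.5. Fluorescence read at 340/540nm at start and after 20 min at room temperature.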
DT40 TDP1 no CPT – qHTS for Inhibitors of human tyrosyl-DNA phosphodiesterase 1 (TDP1): qHTS in cells in absence of CPT; actives 15% (n = 420,000); DT40 Tdp1-/- hTDP1 cells, no CPT, ATP luminescence, 48 h; Potency, µM (series often up to 46.2 µM), actives largely listed as inhibitors; note: nearly all actives have a fitted effect of over 55% in size
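Stably hTDP1-transfected Tdp1-null chicken DT40 cells were treated with library compounds minus camptothecin and grown for at least 48 hr at 37 °C, after which cellular ATP was quantified by luminescence.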
Numbers stand for hits; n = inactive; u = inconclusive; x = no result given. Shown are actives, neighbours in structure and some others; about 18% of the full set was active somewhere. Calls come from the whole dose curve; as a rule, active = well fitted curve in the direction sought with a large enough effect; inconclusive = small, poorly fitted or top-dose-only effect, or another doubt; inactive = no such curve, though single readings can be large; an effect the other way counts as inactive or inconclusive.

SMILES | VDR inhibitor | TDP1 inh | TDP1 cell CPT | PLK1 PBD inh | GCN5L2 inh | DT40 TDP1 no CPT
COC(=O)CN1C(=O)[C@@H]2[C@H](C1=O)[C@@H]1CC(C(=O)OC)=C[C@@H](C(=O)OC)C3C1=C(C(=O)C31CCCCC1)[C@@H]2C (stereo not given in full) | n | n | x | x | x | x
CCN(CC)S(=O)(=O)c1ccc(OC)c(NC(=O)c2sc3ccccc3c2Cl)c1 | n | n | n | x | n | n
CS(=O)(=O)N(Cc1ccc(Cl)cc1)c1ccc(C(=O)NCc2ccccn2)cc1 | n | n | n | n | n | n
COc1cccc2sc3ccc(C#CC4(N)CCCCC4)cc3c(=O)c12 | n | x | 16.4µM | n | n | 14.6µM
O=C(Nc1ccc(-n2cccn2)cc1)C1CCCCN1Cc1cccc2c1OCO2 (stereo not given) | n | n | 6.5µM | n | n | 4.6µM
COc1ccc(-c2ccc(CN3C(CC(C)C)C(=O)N(Cc4cn(Cc5ccco5)nn4)CCS3(=O)=O)cc2)cc1OC (stereo not given) | x | x | u | n | x | 16.4µM
COc1ccc(-c2noc(CN(C)C(=O)c3ccoc3C)n2)cc1 | u | n | u | n | n | 16.4µM
COc1cc(CN2CCC(C(=O)NC(c3ccccc3)c3ccsc3)CC2)cc(OC)c1 (stereo not given) | x | x | 16.4µM | n | x | 20.6µM
O=c1c(-c2cccs2)nc2cnc(N3CCNCC3)nc2n1CCc1ccccc1 | n | x | u | x | u | u
O=S1(=O)CCO[C@H]2Cc3ccccc3[C@H]2N1Cc1cccc(Cl)c1 | n | x | u | n | n | 17.8µM
CC(=O)Nc1ccc(S(=O)(=O)NCCc2csc3nc(-c4ccc(Cl)cc4)nn23)cc1 | n | n | 21µM | x | n | 16µM
COc1cc(C(=O)OCC(=O)Nc2ccc(C)cc2)cc(OC)c1OC | n | x | n | n | n | u
COc1ccc(CNC(=O)c2ccc(-c3nc(CS(=O)c4ccc(C)cc4)c(C)o3)cc2)cc1 (stereo not given) | n | n | u | x | n | u
O=C1/C(=C/c2ccc(O)cc2)SC(=S)N1Cc1cccnc1 | n | n | n | n | n | n
CC(C)=C[C@@H]1C[C@H](C)[C@H]2CC[C@H](C)c3c(O)c(O)c(C)c1c32 | u | n | 20.6µM | u | n | u
COc1ccc2[nH]c(C)c(C(=O)CN3CCN(C(=O)c4ccco4)CC3)c2c1 | n | n | n | n | n | n
N#Cc1sc2nccc(Nc3ccccc3)c2c1N | n | x | u | n | x | 2.06µM
C[C@@H](NC(=O)c1[nH]cnc1C(=O)Nc1ccccc1F)c1ccccc1 | x | x | n | n | x | u
CCOC(=O)c1c(C)[nH]c(C)c1C(=O)COC(=O)c1cc2ccccc2cc1O | n | n | u | n | n | 16µM
CCCOC(=O)c1c(-c2ccccc2)c(-c2ccccc2)nn(C)c1=O | n | n | 21µM | x | n | 15µM
CCC(=O)N(CC(=O)Nc1sc(C)c(C)c1C(N)=O)C1CCCCC1 | n | n | u | n | n | u
O=C(NCc1cccs1)C1CCC(CNS(=O)(=O)c2ccc(Br)s2)CC1 (stereo not given) | n | n | n | n | n | n
CCOc1ccc(-c2cnc(NCc3ccc(OC)cc3OC)n2C)cc1 | n | n | u | x | n | u
CC(C)C1C(=O)N(Cc2cn(Cc3ccco3)nn2)CCS(=O)(=O)N1Cc1ccc(-c2ccc(F)cc2)cc1 (stereo not given) | x | x | u | n | x | 20.6µM
CN(c1ccccc1)S(=O)(=O)c1cccc(C(=O)NNC(=O)c2ccccc2)c1 | n | n | 16µM | n | n | 16µM
SMILES | VDR inhibitor | TDP1 inh | TDP1 cell CPT | PLK1 PBD inh | GCN5L2 inh | DT40 TDP1 no CPT
O=C(Nc1nnc(C2CC2)s1)C1Cc2ccccc2CN1S(=O)(=O)c1cccs1 (stereo not given) | n | n | 21µM | n | n | 16µM
Cc1noc(C)c1S(=O)(=O)N1CCN(C(c2ccccc2)c2ccc(Cl)cc2)CC1 (stereo not given) | n | n | u | n | n | 13µM
Cc1cn2c(=O)cc(COC(=O)c3cccc(NC(=O)C(C)Oc4ccccc4)c3)nc2s1 (stereo not given) | n | n | n | x | n | n
CCOC(=O)N1CCN(C(=O)CCS(=O)(=O)c2cc3c(cc2Cl)NC(=O)CO3)CC1 | n | x | n | n | n | n
CCSc1ccc2cc(OC)ccc2[n+]1CC | n | n | 5.8µM | n | u | 7.31µM
CCOC(=O)c1c(NC(=O)CSc2nc3ccccc3c(=O)n2-c2ccccc2)sc(C(C)=O)c1C | n | n | n | n | n | n
c1ccc(N2CCN(Cc3nnc(-c4ccc5c(c4)OCO5)o3)CC2)cc1 | n | n | u | x | n | u
CCOC(=O)c1c(NC(C)=O)sc(/C(C)=N/Nc2ccc(C(=O)O)cc2)c1C | n | x | u | u | u | u
CCOc1ccc(C2OC34CCCCC3C(C#N)(C#N)C2(C#N)C(=N)O4)cc1OC (stereo not given) | n | n | 13µM | u | n | 16µM
COc1ccc(CC(=O)N(CC2CCCO2)c2nc3ccccc3s2)cc1 (stereo not given) | n | n | u | n | n | 13µM
CC(c1ccccc1)C(CC(=O)O)C(=O)Nc1ccc(Cl)c(Cl)c1 (stereo not given) | n | x | n | n | n | n
COc1ccccc1C1=Nn2c(nnc2-c2ccccc2OC)SC1 | x | n | x | x | x | x
CCN(CC)C(=O)c1sc(N)c(C(=O)OC(C)C)c1C | n | n | n | u | n | n
Cc1cccc(NC(=O)C(C)Sc2nc3ccccc3c(=O)n2CCCN2CCOCC2)c1 (stereo not given) | n | n | 23µM | n | n | n
O=C1CCC[C@@H]2Cc3nc4cc5c(cc4cc3[C@@H]3CCN1[C@H]23)OCO5 | n | x | 18µM | n | x | 16µM
CN(C)c1ccc(CC(=O)N2CCCC(c3cc(C(=O)Nc4ccc5c(c4)OCO5)no3)C2)cc1 (stereo not given) | x | x | 16µM | n | x | 13µM
CCCN1C(=O)/C(=C/c2ccncc2)SC1=S | u | n | u | n | n | u
Cc1c(C#N)c(NC(=O)COC(=O)c2cc(Cl)c3c(c2)OCCCO3)n(Cc2ccco2)c1C | x | x | u | x | x | n
CCc1cccc(NC(=O)CN(C)S(=O)(=O)c2ccc3c(c2)CCCN3C(C)=O)c1 | n | n | 21µM | x | n | u
COc1ccc(N(CC(=O)N2CCN(c3ccc(F)cc3)CC2)S(=O)(=O)c2c(C)noc2C)cc1 | n | n | 26µM | n | n | u
COc1ccc(CNC(=O)c2cccc3c(-c4cccc(C(N)=O)c4)coc23)cc1OC | x | x | 3.7µM | n | x | 5.2µM

Source: PubChem BioAssay
